Assay outcomes deposited in PubChem BioAssay by several laboratories.
Compounds with a hit are over-represented: about 1.1% of the library has one in this group of screens.
PriA SSB inh – blocks PriA binding to SSB C-terminal tail; AlphaScreen SSBct-PriA binding, biotinylated peptide; inhibition, % at 33 µM; 430,000 tested, 0.6% active; AID 1272365; in the data active = inhibition mostly above about 37%, no sharp cut-off; inactive = mostly below about 20%;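 note: plate controls were negative control peptide for no effect and reference peptide for full effect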
UGM FP inh – blocks M. tuberculosis UGM enzyme. AID 504406. inhibition, % at 10 µM. 320,000 tested, 0.06% active. P9WIQ1. purified UGM, fluorescence polarization probe displacement; in the data active = inhibition above about 10%, passing the limit was not always enough
Target sequence (P9WIQ1 whole entry, looked up): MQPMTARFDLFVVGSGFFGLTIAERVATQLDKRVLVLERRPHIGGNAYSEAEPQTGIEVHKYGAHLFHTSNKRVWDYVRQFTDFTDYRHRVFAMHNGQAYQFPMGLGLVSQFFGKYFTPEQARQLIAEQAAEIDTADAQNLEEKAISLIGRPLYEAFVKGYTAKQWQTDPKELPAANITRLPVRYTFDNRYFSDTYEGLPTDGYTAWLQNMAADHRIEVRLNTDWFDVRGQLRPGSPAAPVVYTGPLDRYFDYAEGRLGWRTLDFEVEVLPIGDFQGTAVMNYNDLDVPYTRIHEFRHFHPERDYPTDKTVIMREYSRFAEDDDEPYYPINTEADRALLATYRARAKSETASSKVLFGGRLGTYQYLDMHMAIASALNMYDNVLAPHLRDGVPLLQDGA
Rv3671c protease – inhibits the M. tuberculosis serine protease Rv3671c; P9WHR9; AID 2606; 320,000 tested, 0.048% active; inhibition, % at 5.96 µM; in the data active = inhibition above about 38%;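 note: extracellular domain of Rv3671c used as enzyme; 0% = enzyme with DMSO and 100% = no enzyme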
Mtb bLac sens – beta-lactam sensitization of Mtb H37Rv; M. tuberculosis H37Rv growth with meropenem, percent inhibition; inhibition, % at 25 µM; 330,000 tested, 0.27% active; AID 434955; call rule not given here;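 note: growth measured after seven days incubation then overnight dye step; 0% = bacteria only wells and 100% = bacteria with antibiotic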
RecA splice inh – Mtb RecA intein splicing inhibition; P9WHJ3; cell-free RecA intein splicing, fluorescence; inhibition, % (test concentration not listed); 290,000 tested, 0.75% active; AID 2221; in the data active = inhibition above about 30%;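 note: 0% = vehicle wells and 100% = reference inhibitor control wells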
An asterisk follows results filed as active; x = no result shown; ! = not active in a repeat.

SMILES	PriA SSB inh	UGM FP inh	Rv3671c protease	Mtb bLac sens	RecA splice inh
O=[N+]([O-])c1ccc(N2CCNCC2)c2ncccc12	53*	x	x	x	1
COC(=O)c1cc(NS(=O)(=O)c2ccc(N3CCC(C)CC3)c([N+](=O)[O-])c2)cc(C(=O)OC)c1	56*	0	-63	1	3
Cc1cc(C)cc(NC(=S)N=Nc2c(O)n(C)c3ccc(S(=O)(=O)N4CCOCC4)cc23)c1	-4	0	24	4	-1
COc1cc2c(=O)n(CC3CCCO3)c(=O)n(CC(=O)Nc3ccc(F)cc3F)c2cc1OC (stereo unspecified)	104*	0	5	0	-1
CCOC(=O)c1cc(-c2ccc(N)cc2)sc1N	50*	-1	6	61	4
O=C(CSc1nnc2n1CCN2c1ccccc1)Nc1ccccc1C(F)(F)F	-6	x	x	x	x
c1ccc2c(CNc3ccc(CNc4ncn[nH]4)cc3)cccc2c1	40*	4	0	8	3
CCOc1ccc(CC(=O)Nc2nc(-c3cccnc3)cs2)cc1	-3	x	x	x	x
S=C(NNc1ccnc2cc(Cl)ccc12)Nc1ccccc1Cl	40*	2	3	87	28
COC(=O)Nc1nc(CC(=O)NCCC2=CCCCC2)cs1	4	x	x	x	x
COC(CNC(=O)c1cccnc1)OC	-6	-1	10	-5	-4
O=C(Cc1ccc(Cl)s1)Nc1cc(Cl)cc(Cl)c1	2	x	x	x	x
O=C(NNC(=S)Nc1ccc(Br)cc1)c1ccc(N2CCOCC2)c([N+](=O)[O-])c1	7	3	7	2	7
COc1ccccc1NS(=O)(=O)c1ccc(N/N=C(\C)C(C)C)c([N+](=O)[O-])c1	x	2	-2	7	2
O=c1c2nc(N3CCCC3)sc2c(-c2ccco2)nn1Cc1cccc(Cl)c1	-22	x	x	x	x
O=C(c1ccc(N2CCCCC2)c([N+](=O)[O-])c1)N(Cc1ccccc1)c1ccccn1	52*	-1	3	8	11
CCOC(=O)Cn1c([C@H]2CC(=O)N(Cc3ccccc3)C2)nc2ccccc21	-14	x	x	x	x
Cn1c2ccccc2c2cc(C(=O)NNC(=O)CCl)sc21	9	5	2	99	33*
COc1ccccc1/C=C/C1(C(=O)NC2CCCC2)CC(=O)N1c1ccc(C)cc1 (stereo unspecified)	-3	-1	-4	-7	34*
COc1ccc(NC(=O)CCCN2C(=O)CN(C)C2=O)c(OC)c1	57*	0	-3	19	x
CC1(C)N=C(SCC(=O)Nc2ccc(Cl)cc2)C(c2ccc(Cl)cc2)=N1	-15	-1	-11	-2	44*
Cc1cc(=O)oc2c1c(C)nn2-c1nn[nH]n1	58*	1	5	-5	18
O=C(NCCC(c1ccccc1)c1ccccc1)C(=O)NC1CCCCCC1	-13	x	x	x	x
COc1ccc(C2CC(c3c(-c4ccccc4)c4cc(Br)ccc4[nH]c3=O)=NN2)cc1 (stereo unspecified)	-4	x	x	x	x
CCOC(=O)c1c(C)oc2c1c1c(c3ccccc32)OCN(Cc2ccccn2)C1	57*	1	-21	81	1
SMILES	PriA SSB inh	UGM FP inh	Rv3671c protease	Mtb bLac sens	RecA splice inh
Cn1cc(C=NNC(=O)c2cccc([N+](=O)[O-])c2)c2ccccc21	-17	x	x	x	x
Cc1[nH]nc2c1C(c1cc(Br)cs1)C(C#N)=C(N)O2 (stereo unspecified)	-7	-1	-9	-2	53*
O=C(CSc1ccc(Cl)cc1)Nc1ccc(C2SCCS2)cc1	-5	-4	5	-1	-3
COc1ccc(/C=C/C(=O)Nc2ccc(OC)nc2)cc1	-1	1	2	92	x
Cc1onc(-c2c(Cl)cccc2Cl)c1C(=O)NC(=N)N1CCCC1	-8	x	x	x	x
CC(C)c1nc(-c2ccc(N3CCN(C(=O)Cc4cn(C)c5ccccc45)CC3)nc2)no1	61*	x	x	x	x
COc1ccc(Cn2c(N3CCN(c4ccccc4)CC3)nc3ccccc3c2=O)cc1F	-19	x	x	x	x
Cc1c(C(=O)N(C)C)sc2nc(-c3ccccn3)[nH]c(=O)c12	47*	-1	-12	94	4
Cc1ccccc1C(=O)NC[C@H](O)Cn1ccccc1=O	-1	x	x	x	x
CCCCC(=O)NCc1ccc2c(c1)cc(C)n2C	3	-3	-8	5	2
N#CC(c1cccc(Cl)c1)c1ccc2c(C(F)(F)F)cc(C(F)(F)F)nc2n1 (stereo unspecified)	51*	x	-3	75	9
CN(Cc1ccccc1)c1oc(COc2ccccc2F)nc1C#N	51*	2	-7	2	10
CC(=O)Nc1ccc(-c2sc(Nc3cccc4ccccc34)n[n+]2-c2ccccc2)cc1	63*	0	-17	-2	5
O=C1CC(c2ccc(O)cc2)Oc2cc(O)cc(O)c21 (stereo unspecified)	-13	3	-20	-3	1
Cc1noc(CNC(=O)c2ccc3c(c2)OCO3)n1	0	x	x	x	x
COc1ccc(NC(=O)c2c(OC)cccc2OC)c(OC)c1	67*	0	0	91	16
Oc1ccc(CSCc2ccccc2)c2cccnc12	10	x	x	x	x
CCC(C)c1ccccc1OCC(O)CN1CCN(CCN2C(=O)c3cccc4cccc(c34)C2=O)CC1 (stereo unspecified)	46*!	x	x	x	x
Cc1ccc(Nc2c(-c3ccc(N4CCOCC4)cc3)nc3ncccn23)cc1	97*	1	-2	9	-7
Oc1ccc(Nc2ccnc3cc(Cl)ccc23)cc1	0	-2	-3	13	15
O=c1cc(-c2ccccc2)[nH]n1-c1nc2ccccc2[nH]1	69*	1	5	-5	-5
COc1ccccc1C(C)Nc1ccc(S(=O)(=O)N2CCN(C)CC2)cc1[N+](=O)[O-] (stereo unspecified)	57*	2	-5	3	x
O=C(Cc1ccc(Cl)cc1)N1CCN(c2ccc(-n3cccn3)nn2)CC1	-20	x	x	x	x
COc1ccc(N2CCN(Cc3csc(C)c3-c3ccc(C)cc3)CC2)cc1	91*	1	3	62	18
O=C(CCCN1C(=O)/C(=C\c2cccs2)SC1=S)Nc1ccc(O)cc1	11	0	-3	2	67*
SMILES	PriA SSB inh	UGM FP inh	Rv3671c protease	Mtb bLac sens	RecA splice inh
COc1cc(Nc2ccc(S(=O)(=O)N3CCN(C)CC3)cc2[N+](=O)[O-])cc(OC)c1	32	3	7	-9	1
COc1ccc(-c2nc(C#N)c(N3CCN(C)CC3)o2)cc1	54*	x	x	x	x
COc1ccc(Nc2oc(COc3ccccc3F)nc2C#N)cc1	21	1	-2	-4	41*
COc1ccc(C)c2sc(N(CCCN(C)C)C(=O)c3ccc(S(=O)(=O)N4CCc5ccccc5C4)cc3)nc12	47*!	2	5	3	5
Cc1csc(NC(=O)Cc2c(C)nc(SCc3ccccc3F)[nH]c2=O)n1	-2	x	x	x	x
CC1CCCN(c2ccc(C(=O)Nc3ccc4c(c3)OCO4)cc2[N+](=O)[O-])C1 (stereo unspecified)	10	1	-5	78	8
O=C(CSc1nnc(CNC(=O)C23CC4CC(CC(C4)C2)C3)n1CCc1ccccc1)Nc1ccccc1	8	x	x	x	x
COC(=O)/C(=C1/Oc2cc(C)oc(=O)c2S1)C(F)(F)F	-3	-1	2	99	44*
CC(=O)OC[C@H]1O[C@@H](Sc2cccc3cccnc23)[C@H](OC(C)=O)[C@@H](OC(C)=O)[C@H]1OC(C)=O	40*	2	3	-10	-1
CCOC(=O)c1ccc(NC(=O)CSc2nccn2-c2ccc(OC)cc2OC)cc1	-29	x	x	x	x
